# Compound activity: PubChem, National Center for Advancing Translational Sciences (NCATS)
# Sampled rows, rich in hits. Any-hit rate of the full collection: about 18%.
# TGFb inhibitor: inhibitors of TGF-b signaling. Potency, µM (series often up to 46.1 µM), inactives show at the highest dose activity, negative = inhibition, hits mostly inhibitors. 1.2% of 410,000 active. HepG2 CAGA-GFP TGF-b/SMAD3 reporter, GFP fluorescence, 18 h; TGF-beta stimulated, 500 pg/mL final; note: potency is the fitted concentration of half-maximal effect; % is set by controls: 0 for no effect and ±100 for the full control effect; nearly all actives have a fitted effect of over 65% in size
#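 Per well, imaged GFP fluorescence of HEPG2 CAGA-GFP cells gives the signal; cells get compound, then TGF-beta (500 pg/mL final), 18 h at 37 degrees C; %Activity versus -TGF-beta and +DMSO controls.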
# HepG2 tox-1: kills HepG2 cells in TGF-b inhibitor counter-screen; HepG2 CAGA-GFP viability, ATP luminescence, 18 h; Potency, µM (titrated, usually from 46.1 µM), inactives show at the highest dose activity change, negative = cytotoxicity, actives largely listed as cytotoxic; 0.76% of 410,000 active; AID 588856; note: potency is the fitted concentration of half-maximal effect
#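 CellTiter-Glo luminescence gave cytotoxicity after 18 hours at 37 degrees C. The cells were HepG2 CAGA-GFP in 1% FBS DMEM, stimulated with 500 pg/mL TGF-beta after compound addition. %Activity was normalised to no-cell wells (complete cell-killing) and DMSO (no toxicity), and curves were fitted and classified.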
# IL1B secr inh: inhibitors of inflammasome signaling (IL-1 beta secretion). activity change, % at 57.5 µM. 4.7% of 360,000 active. THP-1 LPS/ATP IL-1B secretion, AlphaLISA, 16 h; hits give low values; in the data active = activity change below about -50%; inconclusive = mostly about -30% to -49%; note: % is set by controls: 0 for no effect and ±100 for the full control effect
#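 Secreted IL-1B measured by AlphaLISA bead assay after 16 h compound exposure of THP-1 cells; compounds (final up to 57.5 uM) added 1 h before LPS (250 ng/mL) and ATP (1.25 mM) stimulation; lower signal means less secretion.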
# DT40 TDP1 no CPT: qHTS for Inhibitors of human tyrosyl-DNA phosphodiesterase 1 (TDP1): qHTS in cells in absence of CPT; DT40 Tdp1-/- hTDP1 cells, no CPT, ATP luminescence, 48 h; 15% of 420,000 active; Potency, µM (series often up to 46.2 µM), without a hit: at the highest dose activity change, negative = growth inhibition, hits mostly inhibitors; note: potency is the fitted concentration of half-maximal effect; % is set by controls: 0 for no effect and ±100 for the full control effect; nearly all actives have a fitted effect of over 55% in size
#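 DT40 Tdp1-/-;hTDP1 cells, no CPT (DMSO vehicle only), 400 cells/well; compounds pin-transferred; ≥48 hr, 37 °C; CellTiter-Glo 30 min RT dark, luminescence read.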
# TDP1 cell CPT: growth inhibition of DT40 Tdp1-/-;hTDP1 cells with camptothecin (screen for TDP1 inhibitors); chicken DT40 Tdp1-/-;hTDP1 cells + 20 nM CPT, ATP luminescence, 48 h; Potency, µM (highest dose often 46.2 µM), inactives show at the top dose activity change, negative = growth inhibition, most hits filed as inhibitors; 12% of 420,000 active; AID 686979; note: potency is the fitted concentration of half-maximal effect; % is set by controls: 0 for no effect and ±100 for the full control effect; nearly all actives have a fitted effect of over 55% in size
#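 Cell growth measured by CellTiter-Glo luminescence after a minimum 48 h, 37 C compound exposure with 20 nM CPT in Tdp1-knockout DT40 cells stably expressing hTDP1, seeded 400/well; qHTS titration format.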
# TDP1 block: inhibitors of human tyrosyl-DNA phosphodiesterase TDP1 | Q9NUW8 | 0.28% of 350,000 active | recombinant TDP1, AlphaScreen DNA substrate cleavage | Potency, µM (highest dose often 130 µM), for the others: at the top dose activity change, negative = inhibition, hits mostly inhibitors; note: potency is the fitted concentration of half-maximal effect; % is set by controls: 0 for no effect and ±100 for the full control effect; nearly all actives have a fitted effect of over 40% in size
# Target sequence (Q9NUW8 whole entry, looked up): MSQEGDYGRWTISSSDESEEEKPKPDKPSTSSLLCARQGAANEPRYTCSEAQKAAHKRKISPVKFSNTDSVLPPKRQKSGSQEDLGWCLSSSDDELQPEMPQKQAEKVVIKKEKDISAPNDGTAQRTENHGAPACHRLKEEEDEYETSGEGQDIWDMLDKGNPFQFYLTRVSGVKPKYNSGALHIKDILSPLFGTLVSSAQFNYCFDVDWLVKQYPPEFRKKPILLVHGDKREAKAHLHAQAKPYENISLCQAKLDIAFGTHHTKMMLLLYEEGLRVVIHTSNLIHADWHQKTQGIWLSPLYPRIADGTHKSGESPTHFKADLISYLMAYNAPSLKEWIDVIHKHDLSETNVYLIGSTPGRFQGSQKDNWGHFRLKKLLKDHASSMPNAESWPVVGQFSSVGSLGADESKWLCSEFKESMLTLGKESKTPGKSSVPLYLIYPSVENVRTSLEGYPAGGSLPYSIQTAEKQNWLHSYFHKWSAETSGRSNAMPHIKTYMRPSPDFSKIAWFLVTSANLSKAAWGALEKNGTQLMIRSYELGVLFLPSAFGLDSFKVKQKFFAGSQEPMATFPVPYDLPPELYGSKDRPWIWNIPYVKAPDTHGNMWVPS
#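 Here, a 5' biotin and 3' phosphotyrosine-FITC DNA oligonucleotide reports Tdp1 activity: intact substrate bridges AlphaScreen beads, while cleavage leaves a 3' phosphate and drops signal. All incubations at room temperature.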
# TGFb CAGA inh: confirmation of TGF-b signaling inhibitors in HepG2 reporter cells; AID 720534; Potency, µM (top dose mostly 46.1 µM), inactives show top-dose activity, negative = inhibition, usual class: inhibitors; HepG2 CAGA-GFP TGF-b reporter, GFP fluorescence, 18 h; cells stimulated with TGF-beta, 500 pg/mL; 63% of 1,600 active; shares compounds with TGFb inhibitor; note: potency is the fitted concentration of half-maximal effect; % is set by controls: 0 for no effect and ±100 for the full control effect; nearly all actives have a fitted effect of over 65% in size
# HepG2 tox-2: toxic to HepG2 cells in TGF-b counterscreen; shares compounds with TGFb inhibitor; HepG2 CAGA-GFP viability, ATP luminescence, 18 h; cells stimulated with TGF-beta, 500 pg/mL; 27% of 1,600 active; Potency, µM (doses to about 46.1 µM), for the others: at the top dose activity, negative = cytotoxicity, hits mostly inhibitors; note: potency is the fitted concentration of half-maximal effect; % is set by controls: 0 for no effect and ±100 for the full control effect; nearly all actives have a fitted effect of over 70% in size
# TGFb CCL64 inh: blocks TGF-b signaling in CCL64 reporter cells. shares compounds with TGFb inhibitor. CCL64 CAGA-GFP reporter, TGF-b stimulated, GFP fluorescence, 18 h. Potency, µM (highest dose often 46.1 µM), without a hit: at the top dose activity, negative = inhibition, actives largely listed as inhibitors. 41% of 1,600 active. AID 720536; note: potency is the fitted concentration of half-maximal effect; nearly all actives have a fitted effect of over 65% in size
# COP TGFb inh: blocks TGF-b signaling in HepG2 COP reporter. shares compounds with TGFb inhibitor. HepG2 COP-GFP TGF-b reporter, GFP fluorescence, 18 h; cells stimulated by added recombinant TGF-beta. Potency, µM (highest dose often 46.1 µM), inactives show top-dose activity, negative = inhibition, actives largely listed as inhibitors. 3% of 1,600 active. AID 720537; note: potency is the fitted concentration of half-maximal effect; nearly all actives have a fitted effect of over 70% in size
# An asterisk follows results filed as active; ? = inconclusive; . = no result given; [ ] = dose if it differs, or a comment. Unless noted, calls come from the whole dose curve; as a rule, active = well fitted curve in the direction sought with a large enough effect; inconclusive = small, poorly fitted or top-dose-only effect, or another doubt; inactive = no such curve, though single readings can be large; an effect the other way counts as inactive or inconclusive.
SMILES,TGFb inhibitor,HepG2 tox-1,IL1B secr inh,DT40 TDP1 no CPT,TDP1 cell CPT,TDP1 block,TGFb CAGA inh,HepG2 tox-2,TGFb CCL64 inh,COP TGFb inh
O=C(/C=C/c1cccc([N+](=O)[O-])c1)c1ccc([N+](=O)[O-])o1,1.26µM*,4.47µM*,-51.7*,0.164µM*,0.164µM*,.,2.91µM*,8.2µM*,1.64µM*,?
COc1cc(C(=O)Nc2nc(-c3cc(C)ccc3C)c(C)s2)ccc1OCC(=O)Nc1ccc(F)cc1,?,-1.5%,32.4,?,?,7.9%,.,.,.,.
Cc1cccc(/C=C/C(=O)c2ccc([N+](=O)[O-])o2)c1,2.24µM*,10µM*,-100.4*,0.651µM*,0.581µM*,2.2%,3.26µM*,5.17µM*,2.06µM*,?
COc1ccc(-c2nnn(CC(=O)N3CCN(c4ccccc4OC)CC3)n2)cc1,3.55µM*,-24.8%,-17.0,?,?,-2.5%,-17.0%,0.3%,?,-4.2%
CC1Sc2ccc(S(=O)(=O)N3CCC(C(=O)Nc4ccc(Cl)cc4)CC3)cc2NC1=O (centres undefined),20µM*,-9.5%,-18.6,9.2µM*,20.6µM*,0.7%,5.17µM*,?,?,30.4%
COc1ccc(Nc2nnc(-c3ccc(N4CCOCC4)c([N+](=O)[O-])c3)c3ccccc23)cc1,?,3.6%,18.8,23.1µM*,23.1µM*,6.4%,4.11µM*,1.8%,?,22.8%
CCS(=O)(=O)c1ncc(Cl)c(C(=O)Nc2ccc(S(=O)(=O)N3CCCC(C)C3)cc2)n1 (centres undefined),4.47µM*,4.47µM*,-104.4*,2.31µM*,0.92µM*,8.4%,4.11µM*,5.17µM*,2.59µM*,7.31µM*
CC(NC(=O)c1ccccc1NC(=O)c1nsc2ccccc12)c1ccccc1 (centres undefined),8.7%,-4.9%,.,?,?,0.0%,.,.,.,.
O=C1C(NS(=O)(=O)c2cccs2)=C(N2CCN(Cc3ccccc3)CC2)C(=O)c2ccccc21,8.91µM*,10µM*,4.6,16.4µM*,?,.,?,-23.5%,-10.4%,15.9%
COc1cc2c(cc1OC)C(C)N(C(=O)c1cc(C)on1)CC2 (centres undefined),11.2µM*,4.5%,36.1,1.03µM*,0.82µM*,2.9%,7.31µM*,1.5%,?,?
O=C1CSC2(C(=O)N(Cc3cccc(F)c3)c3ccccc32)N1c1cccc(C(F)(F)F)c1 (centres undefined),?,-38.8%,.,.,.,-2.8%,.,.,.,.
Cc1cc(/C=N/NC(N)=S)c(C)n1-c1cccc(Cl)c1,11.2µM*,-18.6%,82.2,16.4µM*,13µM*,8.2%,14.6µM*,-24.4%,16.4µM*,43.5%
NC1(C#Cc2ccc3oc(=O)c(-n4cc(C5(O)CCCCC5)nn4)cc3c2)CCCCC1,-2.5%,0.3%,-13.9,-17.0%,-1.3%,1.2%,.,.,.,.
Cc1cccc(N2CCN(C(=O)C3COc4ccccc4O3)CC2)c1C (centres undefined),11.2µM*,-37.0%,16.2,?,-17.0%,.,16.4µM*,-16.1%,?,-3.2%
Cc1cccc(N2CCN(C(=O)c3ccc(S(=O)(=O)N(C)c4ccccc4)cc3)CC2)c1C,5.62µM*,-2.5%,-17.6,4.61µM*,5.8µM*,-2.7%,9.2µM*,-20.5%,?,20.1%
CCC1CCCCN1S(=O)(=O)c1ccc(NC(=O)c2nc(S(C)(=O)=O)ncc2Cl)cc1 (centres undefined),4.47µM*,3.98µM*,-100.6*,2.59µM*,1.46µM*,9.4%,3.66µM*,6.51µM*,2.06µM*,9.2µM*
CC(=O)N(C1=C(Cl)C(=O)c2ccccc2C1=O)C1CCCCC1,2.82µM*,-88.6%,-96.9*,0.517µM*,0.461µM*,.,3.26µM*,8.2µM*,4.61µM*,10.3µM*
O=S(=O)(NCCS(=O)(=O)N1CCN(c2ccccc2)CC1)c1ccccc1,-3.6%,-1.6%,-5.5,?,-18.5%,-1.1%,.,.,.,.
O=C(CN1CCCC1)N/N=C/c1c(O)ccc2ccccc12,-17.1%,-35.3%,169.9,?,?,2.1%,.,.,.,.
Cc1ccnc2ccccc12,-10.3%,5.3%,.,-2.3%,1.7%,.,.,.,.,.
Cc1cc(C)nc(-n2nc(C)cc2NC(=O)CNCc2ccccc2)n1,-5.7%,-63.0%,35.5,?,-28.6%,3.2%,.,.,.,.
COC(=O)c1cc(CNC(=O)c2ccccn2)cc(NC(=O)c2ccccc2OC)c1,.,.,.,?,-7.5%[9.04 µM],.,.,.,.,.
O=C(NCCc1ccccc1)c1ccc(Cn2c(=O)c3cccn3c3cccnc32)cc1,0.1%,-1.2%,.,?,?,?,.,.,.,.
Cc1cc(/C=N/NC(N)=S)c(C)n1-c1ccc(Br)cc1,12.6µM*,-20.1%,0.7,8.2µM*,2.91µM*,13.2%,10.3µM*,?,?,34.4%
CN(C)/C=C/C(=O)C(F)(F)F,0.0%,77.2%,-4.9,-3.3%,9.4%,8.9%,.,.,.,.
